The text below walks through data of PubChem BioAssay AID1209 (Sanford-Burnham Center for Chemical Genomics, 2008).

Molecules are shown by their SMILES. The whole screen tested about 190,000 compounds, of which about 810 (0.43%) were called active. No stated cut-off is given here; in the data, active means inhibition above about 50%; inactive means the rest. This excerpt belongs to a sample that is enriched for actives.

The experiment deals with Mannose-6-phosphate isomerase (Homo sapiens) (UniProt P34949). Kind of experiment: inhibitors of human PMI, primary screen, biochemical, fluorescence intensity, coupled assay (AID 1209).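 Further: plate controls were DMSO vehicle for no effect and wells lacking substrate for full effect.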 The conditions noted are these: purified PMI enzyme, at 20 µM, hits give high values.
Chain of Mannose-6-phosphate isomerase (Homo sapiens) (P34949 whole entry, looked up): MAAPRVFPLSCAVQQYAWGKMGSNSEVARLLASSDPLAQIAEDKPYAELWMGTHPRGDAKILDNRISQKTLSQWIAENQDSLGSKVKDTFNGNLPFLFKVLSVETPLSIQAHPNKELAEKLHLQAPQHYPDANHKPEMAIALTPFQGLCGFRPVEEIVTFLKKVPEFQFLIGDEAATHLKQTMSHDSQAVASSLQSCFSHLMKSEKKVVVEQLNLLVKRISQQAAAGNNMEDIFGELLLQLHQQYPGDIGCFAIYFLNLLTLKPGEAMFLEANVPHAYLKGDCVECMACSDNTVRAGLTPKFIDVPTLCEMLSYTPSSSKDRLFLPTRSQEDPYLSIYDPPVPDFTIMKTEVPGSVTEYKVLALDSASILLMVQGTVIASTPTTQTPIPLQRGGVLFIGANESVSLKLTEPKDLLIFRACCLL
`Cc1sc2ccc3sccc3c2[n+]1C`: the inhibition was -21.2% (inactive).
For `CCc1ccc(S(=O)(=O)/N=C2/C=C(Sc3ncn[nH]3)C(=O)c3ccccc32)cc1` the value was 98.8% (active).
In the case of `CCN1c2ccccc2N(C)C1(C)c1ccccc1` (stereo not drawn), the inhibition is 61.2% (active).
On to `CN=C(c1ccco1)n1c(=S)nc(-c2ccco2)n(C)c1=S`, for which the inhibition was 51.4% (active).
`COC(=O)/C=c1/sc2nc3ccccc3n2c1=O`: the inhibition was 75.6% (active).
Turning to `O=C(O)/C=C/c1ccc(O)c(O)c1`, the inhibition is 56.4% (active).
As to `COc1cc(/C=C2\SC(c3ccc(C)cc3)=NC2=O)cc(OC)c1O`, the inhibition was 26.7% (inactive).
For `O=C(CCc1ccc(S(=O)(=O)N2CCOCC2)cc1)N/N=C/c1cccc(O)c1` the value was 11.1% (inactive).
Turning to `O=C(NCCc1ccccc1)C1CCN(S(=O)(=O)N2CCC3(CC2)OCCO3)CC1`, the inhibition was 17.1% (inactive).
Take `CC(C)OCCCNC(=S)Nc1ccc2nc3n(c(=O)c2c1)CCCCC3`: the inhibition is -2.7% (inactive).
For `CCCCCn1c(SCC(=O)OC)nc2c1c(=O)[nH]c(=O)n2C` the value was 0.2% (inactive); for `CSC1=C(C#N)C(c2ccc3c(c2)OCO3)C2=C(CCCC2=O)N1` (stereo not drawn), -3% (inactive).
For `CC1(C)OC(=O)C(=Cc2ccc(-c3ccc(Cl)c(C(=O)O)c3)o2)C(=O)O1`, the inhibition was -12.1% (inactive).
For the compound `CN(CCC1CCOCC1)C(=O)CC1C(=O)NCCN1C/C=C/c1ccccc1` (stereo not drawn), the inhibition was 5.6% (inactive).
For `CCOC(=O)N1CCN(CC(=O)Nc2cc(OCC)ccc2OCC)CC1`, the inhibition is 7% (inactive).
Take `CCn1cc(C2=NCCO2)c2ccccc21`: the inhibition was 0.2% (inactive).
For the compound `COc1ccc(OC)c(-c2oc3ccccc3c(=O)c2O)c1`, the inhibition is -5.6% (inactive).
With `Cc1sc(/N=C/c2ccccc2O)c(C#N)c1C`, the inhibition is 0.9% (inactive).
As for `COc1ccc2[nH]cc(CCn3ccc(=O)c(C)c3C)c2c1`, the inhibition is 0.3% (inactive).
Then `O=C(/C=C/c1ccc(S(=O)(=O)N2CCOCC2)cc1)NC(=S)NCCCn1ccnc1`, with -0.5% (inactive).
`CS(=O)(=O)N(CC(=O)NC1CC1)c1cccc(F)c1`: the inhibition was 6.9% (inactive).
On to `CNC(=O)CN1C(=O)c2cccc3cccc1c23`, for which the inhibition was -1.5% (inactive).
As to `O=C(NCC(=O)N(Cc1cccs1)C(C(=O)NC1CCCCC1)c1ccco1)c1ccco1` (stereo not drawn), the inhibition is 11% (inactive).
With `COc1ccc(C(=O)OCC[N+]2(C)CCOCC2)cc1`, the inhibition is -0.9% (inactive).
As to `O=C(CCc1ccc(S(=O)(=O)N2CCOCC2)cc1)N/N=C/c1ccc(F)cc1F`, the inhibition was 4.8% (inactive).
`O=C(NC(NC(=O)c1ccccc1)c1ccccc1)c1ccccc1`: the inhibition was -8.6% (inactive).
On to `COc1ccc(NS(=O)(=O)c2ccc(N3CCOCC3)c(NC(=O)c3ccc(OC)cc3)c2)cc1`, for which the inhibition is 9.7% (inactive).
Take `Cc1nn(CC(=O)NCCc2ccccc2)c(C)c1[N+](=O)[O-]`: the inhibition was 2.6% (inactive).
Regarding `O=C(C[n+]1cccc(CO)c1)Nc1nc2ccccc2s1`, the inhibition was -3.4% (inactive).
Consider `COc1cccc(C(c2sc3nc(C)nn3c2O)N2CCC3(CC2)OCCO3)c1` (stereo not drawn), for which the inhibition was 5.1% (inactive).
As to `COc1cccc(-n2c(SCC(N)=O)nc3ccccc3c2=O)c1`, the inhibition is 2.2% (inactive).
As for `O=C(OCc1nnc(-c2ccccc2)o1)c1cc(F)c(F)cc1Cl`, the inhibition was 2.5% (inactive).
For `C/C(=N\NC(=O)CSCc1ccc(Cl)cc1)c1ccc(NC(=O)c2ccccc2)cc1`, the inhibition is -2.3% (inactive).
As to `CCC(C)c1ccc(O)c(N)c1` (stereo not drawn), the inhibition is 26.6% (inactive).
Turning to `Cc1ccc2cc(CN(CC3CCCO3)C(=S)NCc3ccco3)c(=O)[nH]c2c1` (stereo not drawn), the inhibition is 54.6% (active).
Consider `CCOC(=O)N1CCN(Cc2ccccc2Cl)CC1`, for which the inhibition was 4.4% (inactive).
For `Oc1cccc(/C=N/Nc2cc(N3CCCC3)nc(N3CCCC3)n2)c1` the value was 41.2% (inactive); for `OCCCc1ccc(O)c(O)c1`, 35.2% (inactive); for `CNc1nc(-c2ccccc2)[n+](-c2ccc(C)cc2)s1`, 89.5% (active).
Regarding `O=C(Nc1cccc(-c2nnc(-c3ccccc3)o2)c1)c1ccco1`, the inhibition is 7.4% (inactive).
In the case of `O=C(C1=C[C@@H](C2CCCCC2)C[C@@H](OCc2ccc(CO)cc2)O1)N1CCN(Cc2ccc3c(c2)OCO3)CC1`, the inhibition was 19.6% (inactive).
With `Nc1cc2nsnc2cc1Br`, the inhibition is 61% (active).
On to `CC(C)CC(C(=O)Nc1ccc2c(c1)OCCO2)N1C(=O)c2ccccc2C1=O` (stereo not drawn), for which the inhibition was -13.9% (inactive).
With `O=C(Nc1ccccc1)c1sccc1Oc1ccc([N+](=O)[O-])cc1F`, the inhibition is -6% (inactive).
In the case of `O=C(Nc1cccc(S(=O)(=O)N2CCCC2)c1)c1ccc2ccccc2n1`, the inhibition was 10% (inactive).
Turning to `COc1cccc(NC(=S)/C(=C(\[O-])c2ccc([N+](=O)[O-])cc2)[n+]2ccccc2)c1`, the inhibition was -1.1% (inactive).
With `C#CCNc1cc(-c2ccccc2)nc2ncnn12`, the inhibition was -2.5% (inactive).
For `O=C1COc2ccc(C(=O)c3ccccc3C(=O)O)cc2N1` the value was -8.8% (inactive); for `O=C(CC(=O)c1cc(Cl)ccc1O)c1ccccc1`, 59.9% (active).
As to `CCOC(=O)c1c(C)oc2c1c(C=NCCC(=O)O)c(O)c1ccccc12`, the inhibition is 77.4% (active).
As to `CCOC(=O)c1c(C)oc2c1c(C(c1cccnc1)N1CCN(C)CC1)c(O)c1ccccc12` (stereo not drawn), the inhibition was 35.1% (inactive).
As to `COC(=O)Nc1ccc(S(=O)(=O)Nc2cnc3ccccc3n2)cc1`, the inhibition was -10.9% (inactive).
As to `C1=C(c2ccc(-c3ccccc3)cc2)Nc2ncnn2C1c1ccco1` (stereo not drawn), the inhibition is 52.3% (active).
As to `CCOc1cc(NC(=O)CCl)c(OCC)cc1NC(C)=O`, the inhibition is -3.2% (inactive).
In the case of `O=c1cc(-c2ccccc2)c2ccccc2[nH]1`, the inhibition is 9.9% (inactive).
Regarding `O=c1[nH]c(CSc2nnc(COc3ccccc3)n2-c2ccccc2)nc2ccccc12`, the inhibition was -3.6% (inactive).
With `O=C(CSc1ccc([N+](=O)[O-])cc1)Nc1cccc(S(=O)(=O)Nc2ccccc2F)c1`, the inhibition is 62.2% (active).
As to `O=C(Nc1cccc(S(=O)(=O)Nc2ccccc2F)c1)c1ccc2ccccc2n1`, the inhibition was 70.4% (active).
Consider `COC(=O)c1ccc(C(=O)OC)c(NC(=O)CN2CCCCC2)c1`, for which the inhibition is 4.7% (inactive).
Then `CCSc1nnc2nc(C)cc(C)n12`, with 7.6% (inactive); and `CCOC(=O)N1CCN(C(c2cccnc2)c2ccc3cccnc3c2O)CC1` (stereo not drawn), with 60.4% (active); and `CSc1nccc(Oc2cccc(C#N)c2)n1`, with -4.1% (inactive).
Consider `O=C(Nc1nnc(COc2ccccc2)s1)c1ccco1`, for which the inhibition is 3.1% (inactive).
In the case of `Cc1cccc(NC(=O)c2ccccc2OCC(=O)N2CCOCC2)c1C`, the inhibition was 11.4% (inactive).
As for `CNC(=S)Nc1ccc2nc(C)c(C)nc2c1`, the inhibition is 2.5% (inactive).
`Cc1[nH]n(-c2ccccc2)c(=S)c1C=NCCCN=Cc1c(C)[nH]n(-c2ccccc2)c1=S`: the inhibition is -3.9% (inactive).
For `Cc1ccc(NS(=O)(=O)c2ccccc2[N+](=O)[O-])cc1C` the value was -10.7% (inactive); for `COc1ccc(S(=O)(=O)N2Cc3ccccc3CC2C(=O)O)cc1OC` (stereo not drawn), -6.9% (inactive).
On to `Cc1ccc(O)c(C=Nc2cc(C)ccc2O)c1`, for which the inhibition is 23.1% (inactive).
On to `OC1(c2ccc3ccccc3c2)CCN(Cc2ccccc2)C1` (stereo not drawn), for which the inhibition was -11.8% (inactive).
For the compound `C=CCNC(=O)/C(=C/c1ccccc1OCC)NC(=O)c1ccccc1`, the inhibition is 3.5% (inactive).
Turning to `CCN(CC)CCNC(=O)C1CCC(=O)N1CCc1ccccc1` (stereo not drawn), the inhibition is 4.7% (inactive).
Then `CC(C)N1C(=O)S/C(=C/c2ccc(Sc3nc4ccccc4[nH]3)o2)C1=O`, with 26.5% (inactive).
`CCOC(=O)NC1(NCc2ccccc2)Oc2ccccc2O1`: the inhibition is 51.2% (active).
As for `O=C(/C=C/c1ccc(Br)cc1)c1ccc(NC2=NCCCS2)cc1`, the inhibition was 1.6% (inactive).
As to `COc1ccc(NS(=O)(=O)c2cc(NC(=O)c3ccc(F)cc3)ccc2OC)cc1`, the inhibition was 14.1% (inactive).
As to `COc1ccc(/C=N/NC(=O)c2nc(-c3ccccc3)n(-c3ccccc3)n2)cc1`, the inhibition is 17% (inactive).
In the case of `Cc1nnc(SCC(=O)c2ccc([N+](=O)[O-])cc2)s1`, the inhibition was 2.6% (inactive).
Turning to `Cc1ccc(S(=O)(=O)Nc2ccc(O)c(Sc3ncn[nH]3)c2)cc1`, the inhibition was 15.2% (inactive).
For the compound `Nc1ccc2c(c1)OC1(CCCCC1)O2`, the inhibition was 55.6% (active).
On to `COc1ccc(C(=O)C2CCCN(C(=O)c3ccccc3C(C)=O)C2)cc1F` (stereo not drawn), for which the inhibition is -0.2% (inactive).
Then `CCOC(=O)c1c(NC(=O)CN(C)C)sc(C(=O)N(CC)CC)c1C`, with 8.3% (inactive); and `O=c1c2c([nH]c3ccc(Br)cc13)CCCC2`, with -15.1% (inactive).
Take `COc1ccc(-n2c(COc3ccc(C)cc3)nnc2SCc2ccc(C#N)cc2)cc1`: the inhibition is 10.6% (inactive).
For `O=c1c2cc(Br)ccc2nc(-c2ccc([N+](=O)[O-])cc2)n1O` the value was -3.6% (inactive); for `CCOC(=O)Cc1csc(SCn2nnc3ccccc3c2=O)n1`, 1.9% (inactive).
For the compound `NC(=O)CSc1nnc(C2CC2)n1-c1ccccc1`, the inhibition is -7.8% (inactive).
For the compound `CCN(CC)C(=O)CSc1nnc(COc2ccc(OC)cc2)n1N`, the inhibition is 1.7% (inactive).
Regarding `CCOC(=O)c1c(NC(=O)CSc2nnc(Cc3ccccc3)o2)sc(C(C)=O)c1C`, the inhibition is 9.9% (inactive).
`COc1ccc(OCc2nnc3n2N=C(c2ccc(OC)cc2)CS3)cc1`: the inhibition was -9.9% (inactive).
Then `COc1ccc(NC(=S)Nn2cnnc2)cc1OC`, with 61.2% (active).
As to `CC1(C)N=C(SCC(=O)Nc2ccc(Cl)cc2Cl)C(c2ccccc2)=N1`, the inhibition was 8.5% (inactive).
Regarding `COc1ccccc1N1CCN(Cc2ccc(O)c3ncccc23)CC1`, the inhibition was 55.7% (active).
Regarding `CC[n+]1c(/C=C/C=C/N(C(C)=O)c2ccccc2)sc2cc(OC)ccc21`, the inhibition was -17.8% (inactive).
`Cc1cc(C)n(-c2ccc([N+](=O)[O-])cc2)n1`: the inhibition was 7% (inactive).
Then `Cn1c(=Nc2ccc(N3CCOCC3)cc2)ccc2ccccc21`, with 78.4% (active); and `CC(Sc1nnc(COc2ccc([N+](=O)[O-])cc2)n1C)C(=O)O` (stereo not drawn), with 0.2% (inactive); and `Cc1c(Cl)cccc1NC(=S)NN`, with 5.2% (inactive).
On to `COc1cc(N=c2ssnc2Cl)c(OC)cc1Cl`, for which the inhibition is 98.9% (active).
Regarding `CCOC(=O)c1cccc(NC(=O)CSc2nnnn2C)c1`, the inhibition was -7.4% (inactive).
Then `Cc1ccccc1C(=O)NCCc1nnc(SCC(=O)Nc2nc(-c3ccccc3)cs2)n1C`, with -0.8% (inactive); and `COc1cc(C2NC(=O)NC(c3ccccc3)=C2C(C)=O)ccc1OCC#N` (stereo not drawn), with 20.2% (inactive).
With `Oc1ccc(C=Nc2ccc3ncccc3c2)c(O)c1`, the inhibition is 68.4% (active).

By inhibition is commonly meant the drop in the measured response relative to a control, in per cent.
